This is one part of the list. Inconclusive results are not listed. Active and inactive are the calls of the source. The call rests on the fitted dose curve; in most records, active means well fitted curve in the direction sought with a large enough effect; inconclusive means small, poorly fitted or top-dose-only effect, or effect the other way, or another doubt; inactive means no such curve, though single readings can be large or run the other way.
Target: Thyrotropin-releasing hormone receptor (Homo sapiens) (UniProt P34981)
Assay: qHTS for Small Molecule Agonists and Allosteric Enhancers of Human TRH Receptor: Confirmation Screen for Enhancers
Conditions: TRH receptor cell assay, enhancer confirmation qHTS; series mostly up to 46.1 µM
Excerpt: NIH Chemical Genomics Center [NCGC]
NIH Molecular Libraries Probe Centers Network [MLPCN]
Assay Submitter (PI): Marvin Gershengorn
This project aims to identify small drug-like molecules that activate (agonists) the thyrotropin releasing hormone (TRH) receptor (TRHR) or enhance its TRH-stimulated activity (allosteric enhancers). TRHR, a drug-accessible cell surface receptor expressed in specific brain regions, and its ligand TRH have been implicated in several central nervous system disorders, including depression and anxiety. Small molecule TRHR agonists or allosteric enhancers that are metabolically stable and able to cross the blood-brain barrier might serve as probes to elucidate the roles of brain TRH receptors in animal models, and might be valuable as lead compounds for the development of drugs to treat patients with central nervous system disorders.
Upon TRHR-Gq activation in TRHR cells, intracellular calcium is released from stores in the endoplasmic reticulum. […] This primary screen measures compound-induced enhancement of an EC20 stimulation of the receptor by its native ligand.
For the HTS assay freshly prepared cells are plated at a density of 2000/well in 3 ul of complete DMEM medium containing 10% serum in 1536-well plates and cultured over night at 37 C in a humidified incubator with 5% CO2. The next day, 2 ul of a no wash calcium dye (ABD Bioquest) was added to the cells and plates were incubated at room temperature for 1 hour. For the assay, assay plates were loaded into the FDSS kinetic plate reader. A 10 cycle (1 second/cycle) baseline measurement is taken and then the FDSS online 1536 pintool delivers 23 nl of compound library (as well as TRH controls) to the plate. The plate is measured for kinetically at 1 cycle/sec for 180 seconds and is considered to be the agonist portion of the assay (eg, compounds which activate a positive calcium response during this portion are flagged as potential agonists). Following the 180 second read, 1 ul of either an EC20 (positive modulation assay) is delivered by an onboard pipette head. Measurements are taken kinetically for an additional 180 seconds.
TRHR FDSS Screening Protocol
1. Reagent, 3 uL 2000 cells/well 1536 TC treated Black plate in media containing 10% FCS
2. Time, 18 hours, 33.5C 5% CO2 (cells grown at 37C)
3. Reagent, 2 uL ABD fluo-8 Ca dye
4. Time, 30 min-1.5hrs hours, Room temp (6 plates/batch)
5. Detector, EX 480/EM 530C, FDSS 10 cycles baseline (1sec/cycle)
6. Compound, 23 nL of stock solution from library
7. Detector, EX 480/EM 530C, FDSS 230 cycles (1sec/cycle) Agonist mode
8. Compound, 1 ul EC20 of TRH made up in HEPES HBSS, 10 nM final
9. Detector, EX 480/EM 530C, FDSS 100 cycles (1sec/cycle) Potentiator mode

Thyrotropin-releasing hormone receptor (Homo sapiens), sequence (P34981 whole entry, looked up): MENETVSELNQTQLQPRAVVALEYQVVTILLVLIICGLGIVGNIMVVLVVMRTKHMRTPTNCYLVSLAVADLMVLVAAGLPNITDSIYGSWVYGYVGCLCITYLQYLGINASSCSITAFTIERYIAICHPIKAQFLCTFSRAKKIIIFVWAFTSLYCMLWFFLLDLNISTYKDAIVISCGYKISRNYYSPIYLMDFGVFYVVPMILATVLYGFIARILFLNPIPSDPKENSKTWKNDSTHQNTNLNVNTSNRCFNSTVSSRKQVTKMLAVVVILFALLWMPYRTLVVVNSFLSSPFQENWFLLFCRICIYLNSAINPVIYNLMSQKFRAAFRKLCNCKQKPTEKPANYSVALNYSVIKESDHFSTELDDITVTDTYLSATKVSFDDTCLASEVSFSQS

outcome, inactive:
C/C(=C\c1ccco1)CN1CCC(N2CCC(C(=O)N3CCOCC3)CC2)CC1, Cc1cc(S(=O)(=O)c2cc3ccc(O)c(C)c3oc2=O)ccc1F, CCc1ccccc1NC(=O)/C(=C/c1ccccc1)c1ccccc1
